The record followed here is PubChem BioAssay (NCATS).

Where “and” joins values, the source holds several entries; their conditions need not be identical. Equal entries are not always repeated. Records with an inconclusive call do not appear. The source holds several records for some structures; these can differ, active in one and inactive in another. Calls of active or inactive are those of the source. Unless noted, the call rests on the fitted dose curve; in most records, active means well fitted curve in the direction sought with a large enough effect; inconclusive means small, poorly fitted or top-dose-only effect, or another doubt; inactive means no such curve, though single readings can be large; an effect the other way counts as inactive or inconclusive.

Assay [1] can be described thus: Primary qHTS for inhibitors of nuclear receptor binding SET domain protein 2 (NSD2) in an RCH-ACV wild type WT cells (2C) (AID 1645877). Further: nearly all actives have a fitted effect of over 70% in size. Further: potency means the concentration at half of the fitted maximal effect.
Assay [2] deals with Cytochrome P450 2C9 (Homo sapiens) (UniProt P11712). The assay can be described thus: Cytochrome P450 family 2 subfamily C member 9 (CYP2C9) small molecule antagonists: luciferase biochemical (cell-free) qHTS assay (AID 1645842; active means well fitted curve in the direction sought with a large enough effect in the repeat runs; an effect the other way counts as inactive or inconclusive; further: nearly all actives have a fitted effect of over 55% in size; further: potency means the concentration at half of the fitted maximal effect; on activity change, negative = inhibition: on the % scale 0 is the no-effect control and ±100 the full control effect). The procedure, abridged: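 P450-Glo CYP2C9 system: proluciferin substrate with enzyme in mix containing 0.4% BSA, 10 min at room temperature, then NADPH regeneration solution added and incubated 1 h at 37C. Detection reagent stopped reaction; luminescence read after 20 min as RLU.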

Assay [3] is described as follows: Primary qHTS for inhibitors of nuclear receptor binding SET domain protein 2 (NSD2) in an isogenic RCH-ACV NSD2 p.E1099K mutant (9B) (AID 1645876). Further: nearly all actives have a fitted effect of over 70% in size. Further: potency means the concentration at half of the fitted maximal effect.
Assay [4] is described as follows: NCATS anti-infectives library activity on the primary C. elegans qHTS viability assay (AID 1745855; calls by dose curve; further: potency means the concentration at half of the fitted maximal effect). The method in brief: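 Titration-based screen in worms: eggs hatched overnight in M9, L1 larvae fed TOP10 capsules in S medium with compound, incubated 21 °C for 7 days; fluorescent objects gated by size and intensity at days 0, 3 and 7.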
In general terms: In qHTS, concentration-response curves come from the screen itself.

The target in the next assay is Papain (Carica papaya) (UniProt P00784). The assay can be described thus: Primary qHTS assay for inhibitors of the protease papain (AID 1645873).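 Further: papain turnover of Z-FR-AMC read as the AMC fluorescence gain over 10 min.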 Further: potency means the concentration at half of the fitted maximal effect. On activity change, negative = inhibition: on the % scale 0 is the no-effect control and ±100 the full control effect.
Assay [5] has as its target Rap guanine nucleotide exchange factor 3 (Homo sapiens) (UniProt O95398). Nature of the assay: Confirmatory qHTS for antagonist of cAMP-regulated guanine nucleotide exchange factor 3 (EPAC1) (AID 1645880).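 Further: plate controls were DMSO only for no effect and full effect of the ATA control for full effect; nearly all actives have a fitted effect of over 55% in size.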 The method in brief:
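Released BODIPY-GDP fluoresces less than Rap1-bound BODIPY-GDP; the signal is followed at 480/540 nm at 5-min intervals over 30 min, after 5 min at room temperature. Reactions contain 100 nM EPAC1, 250 nM RAP1B-BODIPY-GDP and 50 uM GDP; results are normalized to ATA and DMSO.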

Assay [6] has the same target. The assay can be described thus: Confirmatory qHTS for agonist of cAMP-regulated guanine nucleotide exchange factor 3 (EPAC1) (AID 1645881).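 Further: EPAC1 catalysed release of BODIPY-GDP from Rap1B seen as fluorescence loss; 100% = effect of cAMP agonist control; nearly all actives have a fitted effect of over 75% in size.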
For assay [7], the target named is Rap guanine nucleotide exchange factor 4 (Homo sapiens) (UniProt Q8WZA2). Nature of the assay: Confirmatory qHTS for agonist of cAMP-regulated guanine nucleotide exchange factor 4 (EPAC2) (AID 1645884).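 Further: nucleotide exchange releases bodipy-GDP from Rap1 and this lowers its fluorescence; on the % scale 0 is the no-effect control and ±100 the full control effect; nearly all actives have a fitted effect of over 65% in size.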
For assay [8] the target is unchanged. The assay can be described thus: Confirmatory qHTS for antagonist of cAMP-regulated guanine nucleotide exchange factor 4 (EPAC2) (AID 1645885). Further: nearly all actives have a fitted effect of over 25% in size. Further: potency means the concentration at half of the fitted maximal effect. On activity change, negative = inhibition: on the % scale 0 is the no-effect control and ±100 the full control effect.
In assay [9] the target is Catechol O-methyltransferase (Homo sapiens) (UniProt P21964). Nature of the assay: Confirmatory Screen for Target Class Profiling of Small Molecule Inhibitors of Methyltransferases (AID 1745852). On activity change, negative = inhibition: on the % scale 0 is the no-effect control and ±100 the full control effect. The settings on record: MTase-Glo luminescence, SAH detection, recombinant enzyme; measured here: COMT max response; stronger effect = lower value.
In assay [10] the target is Guanidinoacetate N-methyltransferase (Homo sapiens) (UniProt Q14353). The assay is described as above. The conditions noted are these: MTase-Glo luminescence, SAH detection, recombinant enzyme; at 57.3 µM (top of the series).
In assay [11] the target is Nicotinamide N-methyltransferase (Homo sapiens) (UniProt P40261). Described as above. The conditions noted are these: MTase-Glo luminescence, SAH detection, recombinant enzyme; measured here: NNMT max response; stronger effect = lower value.
For assay [12], the target named is Phenylethanolamine N-methyltransferase (Homo sapiens) (UniProt P11086). Described as above. The conditions noted are these: MTase-Glo luminescence, SAH detection, recombinant enzyme; measured here: PNMT max response; stronger effect = lower value.
Chain of Phenylethanolamine N-methyltransferase (Homo sapiens) (P11086 whole entry, looked up): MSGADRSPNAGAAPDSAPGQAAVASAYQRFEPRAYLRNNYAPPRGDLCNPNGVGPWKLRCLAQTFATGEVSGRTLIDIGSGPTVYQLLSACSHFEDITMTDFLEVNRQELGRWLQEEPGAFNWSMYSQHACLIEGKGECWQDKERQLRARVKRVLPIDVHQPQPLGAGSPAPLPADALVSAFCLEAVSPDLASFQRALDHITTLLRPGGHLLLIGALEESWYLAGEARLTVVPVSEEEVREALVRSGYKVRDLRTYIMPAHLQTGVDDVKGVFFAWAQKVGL

Chain of Rap guanine nucleotide exchange factor 3 (Homo sapiens) (O95398 whole entry, looked up): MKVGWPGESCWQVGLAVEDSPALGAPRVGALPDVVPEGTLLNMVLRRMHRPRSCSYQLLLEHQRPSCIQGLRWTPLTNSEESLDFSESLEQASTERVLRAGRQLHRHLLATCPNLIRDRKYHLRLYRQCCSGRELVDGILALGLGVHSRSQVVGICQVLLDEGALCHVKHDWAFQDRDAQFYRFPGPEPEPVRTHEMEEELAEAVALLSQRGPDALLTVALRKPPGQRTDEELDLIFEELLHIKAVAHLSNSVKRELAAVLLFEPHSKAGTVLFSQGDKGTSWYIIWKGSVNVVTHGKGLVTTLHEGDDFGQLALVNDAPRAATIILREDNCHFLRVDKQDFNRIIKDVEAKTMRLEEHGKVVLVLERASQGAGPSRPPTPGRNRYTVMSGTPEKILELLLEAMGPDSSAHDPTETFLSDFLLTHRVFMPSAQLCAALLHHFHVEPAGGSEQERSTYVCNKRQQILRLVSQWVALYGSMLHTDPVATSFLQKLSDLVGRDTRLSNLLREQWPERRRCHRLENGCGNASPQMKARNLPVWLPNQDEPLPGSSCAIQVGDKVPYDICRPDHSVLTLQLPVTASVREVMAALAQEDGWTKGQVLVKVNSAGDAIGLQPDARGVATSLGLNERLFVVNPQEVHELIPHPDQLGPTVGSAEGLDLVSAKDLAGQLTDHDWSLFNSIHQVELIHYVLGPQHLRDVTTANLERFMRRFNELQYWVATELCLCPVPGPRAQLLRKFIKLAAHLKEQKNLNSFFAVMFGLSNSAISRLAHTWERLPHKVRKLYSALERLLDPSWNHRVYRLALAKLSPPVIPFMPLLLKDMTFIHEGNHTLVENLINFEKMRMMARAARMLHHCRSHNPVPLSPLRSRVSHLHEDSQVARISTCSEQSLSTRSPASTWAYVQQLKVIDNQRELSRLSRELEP
Chain of Rap guanine nucleotide exchange factor 4 (Homo sapiens) (Q8WZA2 whole entry, looked up): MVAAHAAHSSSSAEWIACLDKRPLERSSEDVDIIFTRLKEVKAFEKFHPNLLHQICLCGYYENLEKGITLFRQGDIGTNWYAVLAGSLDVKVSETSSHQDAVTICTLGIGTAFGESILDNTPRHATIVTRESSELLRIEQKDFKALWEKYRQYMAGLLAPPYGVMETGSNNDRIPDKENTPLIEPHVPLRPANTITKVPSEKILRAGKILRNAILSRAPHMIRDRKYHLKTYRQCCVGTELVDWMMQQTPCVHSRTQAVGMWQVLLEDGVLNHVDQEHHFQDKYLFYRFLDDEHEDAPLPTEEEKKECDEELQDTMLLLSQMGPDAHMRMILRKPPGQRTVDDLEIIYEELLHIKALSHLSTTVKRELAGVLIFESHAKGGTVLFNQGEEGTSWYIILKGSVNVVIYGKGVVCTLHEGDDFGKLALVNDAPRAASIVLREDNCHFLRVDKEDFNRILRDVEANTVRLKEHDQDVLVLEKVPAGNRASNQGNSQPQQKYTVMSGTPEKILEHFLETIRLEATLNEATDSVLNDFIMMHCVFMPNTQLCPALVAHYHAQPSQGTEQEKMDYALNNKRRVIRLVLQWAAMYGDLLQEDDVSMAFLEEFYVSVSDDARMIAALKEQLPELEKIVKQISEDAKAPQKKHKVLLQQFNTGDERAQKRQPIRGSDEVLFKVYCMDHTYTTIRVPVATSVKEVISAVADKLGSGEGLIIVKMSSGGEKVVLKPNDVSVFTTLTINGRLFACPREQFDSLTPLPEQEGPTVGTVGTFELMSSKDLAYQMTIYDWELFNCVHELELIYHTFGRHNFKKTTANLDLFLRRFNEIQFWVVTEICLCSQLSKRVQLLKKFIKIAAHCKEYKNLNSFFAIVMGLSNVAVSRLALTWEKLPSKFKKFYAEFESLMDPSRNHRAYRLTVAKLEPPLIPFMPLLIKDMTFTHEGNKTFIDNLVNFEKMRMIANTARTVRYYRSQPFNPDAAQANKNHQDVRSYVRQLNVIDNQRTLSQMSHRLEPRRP
Chain of Papain (Carica papaya) (P00784 whole entry, looked up): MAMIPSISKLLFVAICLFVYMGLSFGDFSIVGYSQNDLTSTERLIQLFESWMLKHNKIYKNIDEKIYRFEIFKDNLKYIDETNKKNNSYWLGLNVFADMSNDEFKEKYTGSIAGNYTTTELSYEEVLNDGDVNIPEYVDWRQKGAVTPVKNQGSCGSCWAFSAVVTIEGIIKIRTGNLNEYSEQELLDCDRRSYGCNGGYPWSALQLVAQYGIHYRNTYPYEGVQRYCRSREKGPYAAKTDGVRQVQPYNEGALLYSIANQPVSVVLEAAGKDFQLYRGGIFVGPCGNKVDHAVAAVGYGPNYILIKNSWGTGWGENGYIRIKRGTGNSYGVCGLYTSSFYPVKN
Chain of Cytochrome P450 2C9 (Homo sapiens) (P11712 whole entry, looked up): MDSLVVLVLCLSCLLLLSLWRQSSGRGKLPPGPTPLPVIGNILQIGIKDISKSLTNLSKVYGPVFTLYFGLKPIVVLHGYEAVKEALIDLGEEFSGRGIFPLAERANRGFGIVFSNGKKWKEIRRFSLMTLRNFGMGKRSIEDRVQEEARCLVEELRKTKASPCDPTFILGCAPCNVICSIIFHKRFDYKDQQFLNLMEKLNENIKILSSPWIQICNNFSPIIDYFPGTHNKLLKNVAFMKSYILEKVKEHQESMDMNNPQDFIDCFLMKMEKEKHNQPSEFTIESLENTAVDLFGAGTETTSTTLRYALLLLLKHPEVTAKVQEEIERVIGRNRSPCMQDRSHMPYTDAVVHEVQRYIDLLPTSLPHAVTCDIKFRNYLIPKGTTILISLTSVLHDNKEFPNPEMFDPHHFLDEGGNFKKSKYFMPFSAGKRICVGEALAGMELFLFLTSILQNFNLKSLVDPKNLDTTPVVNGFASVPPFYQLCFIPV
Chain of Nicotinamide N-methyltransferase (Homo sapiens) (P40261 whole entry, looked up): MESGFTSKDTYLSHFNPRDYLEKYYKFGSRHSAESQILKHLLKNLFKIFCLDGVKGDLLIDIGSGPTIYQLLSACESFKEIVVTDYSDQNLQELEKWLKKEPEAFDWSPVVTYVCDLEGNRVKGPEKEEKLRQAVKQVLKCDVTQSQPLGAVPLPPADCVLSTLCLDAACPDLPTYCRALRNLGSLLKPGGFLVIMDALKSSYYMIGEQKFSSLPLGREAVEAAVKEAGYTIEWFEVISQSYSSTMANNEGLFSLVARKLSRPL
Chain of Catechol O-methyltransferase (Homo sapiens) (P21964 whole entry, looked up): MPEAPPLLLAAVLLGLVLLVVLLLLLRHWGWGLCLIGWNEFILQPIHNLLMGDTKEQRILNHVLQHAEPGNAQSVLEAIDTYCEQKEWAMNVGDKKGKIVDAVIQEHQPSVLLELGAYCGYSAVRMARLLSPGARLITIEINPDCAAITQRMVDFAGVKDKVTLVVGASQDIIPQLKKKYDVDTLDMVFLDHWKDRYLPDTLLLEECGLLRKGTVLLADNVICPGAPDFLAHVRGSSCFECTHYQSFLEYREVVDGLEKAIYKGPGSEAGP

Turning to `COc1cc2c(cc1OC)C(=O)C(CC1CCN(Cc3ccccc3)CC1)C2` (configuration not stated), the Potency in assay [1] is 21.1 µM (active).
With `C#C[C@]1(O)CC[C@H]2[C@@H]3CCC4=CC(=O)CC[C@@H]4[C@H]3CC[C@@]21C`, the Potency in assay [1] is 26.6 µM (active).
Turning to `CCCCCCCCCCCCCCCCOP(=O)([O-])OCC[N+](C)(C)C`, the Potency entry in assay [2] was “inactive”. In addition, the results for the Potency in assay [3] and in assay [1] were 10.6 µM (active) and 11.9 µM (active), respectively. Moreover, in [4], the outcome is “inactive [at 8.33 µM]”.
Consider `CN1C2CCC1CC(OC(=O)c1c[nH]c3ccccc13)C2` (configuration not stated), for which the Potency result with Papain (Carica papaya) was “inactive”.
In the case of `COc1cc2c(cc1O)CC[C@@H]1[C@@H]2CC[C@]2(C)[C@@H](O)CC[C@@H]12`, the Potency result (with Papain (Carica papaya); in [5]; in assay [7]; in [8]) was “inactive” throughout. For the same compound, the Potency was 0.742 µM (active) in assay [3] and 0.59 µM (active) in assay [1]. In assay [6], the outcome is “inactive”.
Turning to `CC/C(=C(/CC)c1ccc(O)cc1)c1ccc(O)cc1`, the Potency entry in [3] was “inactive”. Also, in assay [1], the Potency was 10.6 µM (active) and inactive.
On to `CCCn1c(=O)[nH]c(=O)c2[nH]cnc21`, for which the Potency result with Papain (Carica papaya) is “inactive”.
Consider `CC1(C)CCC(NC(=O)[C@@H](N)CCC(=O)O)CC1`, for which the Potency result with Papain (Carica papaya) is “inactive”.
Turning to `Oc1ccc(O)cc1`, the Potency result (in assay [2]; in the assay with Papain (Carica papaya)) was “inactive” each time. Besides, the Potency is 11.9 µM (active) in assay [3] and 15 µM (active) in [1].
Turning to `CC[C@H](C)C(=O)O[C@H]1CCC=C2C=C[C@H](C)[C@H](CC[C@@H]3C[C@@H](O)CC(=O)O3)[C@H]21`, the Potency result with Papain (Carica papaya) is “inactive”. The Potency in assay [3] and in [1] was 14.8 µM (active) in each case. In addition, the activity was -80.2% in assay [9], -8.02% in assay [11] and -5.04% in assay [12]. Further, the activity change, negative = inhibition in assay [10] is -3.09%.
Take `N[C@@H](Cc1cnc[nH]1)C(=O)O`: the Potency result in the assay with Papain (Carica papaya) is “inactive”.
On the same count and under the same terms, next, `O=C1CCC(c2ccc(-n3ccnc3)cc2)=NN1`: “inactive”; `CC(=O)O[C@H]1C[C@@H]2CC[C@@H]3[C@H](CC[C@@]4(C)[C@H]3C[C@H]([N+]3(C)CCCCC3)[C@@H]4OC(C)=O)[C@@]2(C)C[C@@H]1[N+]1(C)CCCCC1`: “inactive”.
Consider `CCCC1O[C@@H]2C[C@H]3[C@@H]4CCC5=CC(=O)C=C[C@]5(C)[C@H]4[C@@H](O)C[C@]3(C)[C@]2(C(=O)CO)O1` (some centres not stated), for which the Potency in assay [2] is 15.1 µM (active). In addition, the Potency result in the assay with Papain (Carica papaya) is “inactive”.
Turning to `COc1cc(NS(C)(=O)=O)ccc1Nc1c2ccccc2nc2ccccc12`, the Potency in the assay with Papain (Carica papaya) is 22.4 µM (active); in assay [3] it was 0.417 µM (active); in assay [1], 0.332 µM (active).
As for `CC(C)(C)CC(C)(C)c1ccc(OCCOCC[N+](C)(C)Cc2ccccc2)cc1`, the Potency in [3] is 1.19 µM (active) and 1.83 µM (active); in assay [1] it was 944 nM (active) and 1.63 µM (active). Further, the activity in [9] is -13.4%; in assay [11], -59.7%; in assay [12] it was -7.81%. Also, in [10], the activity change, negative = inhibition was -8.7%.
Turning to `COC(=O)[C@@H]1CC2=CC(=O)CC[C@]2(C)[C@@]23O[C@@H]2C[C@@]2(C)[C@@H](CC[C@@]24CCC(=O)O4)[C@H]13`, the Potency entry in [2], in assay [3] and in assay [1] was “inactive” each time.
As to `C[C@@H]1CN(CCCn2c3ccccc3c3ccccc32)C[C@H](C)N1`, in [2], the Potency result is “inactive”. The Potency in [3] is 26.6 µM (active); in assay [1], 23.7 µM (active).
In the case of `COc1cccc2c1C(=O)c1c(O)c3c(c(O)c1C2=O)C[C@@](O)(C(=O)CO)C[C@@H]3O[C@H]1C[C@H](N)[C@H](O)[C@H](C)O1`, the Potency result in [2] is “inactive”. Further, the Potency is 188 nM (active) and 33.2 nM (active) in assay [3]; 150 nM (active) and 26.3 nM (active) in assay [1]; 23 µM (active) in [4].
Consider `CNCC[C@@H](Oc1ccccc1C)c1ccccc1`, for which the Potency entry in assay [2] was “inactive”.
Take `CC(CCc1ccccc1)NCC(O)c1ccc(O)c(C(N)=O)c1` (configuration not stated): the Potency result (with Papain (Carica papaya); in assay [3]; in [1]) was “inactive” throughout.
`COC(=O)[C@H]1[C@H]2C[C@H]3c4[nH]c5ccccc5c4CCN3C[C@H]2CC[C@@H]1O`: the Potency result with Papain (Carica papaya) is “inactive”.
Turning to `CN(C)CCCOc1nn(Cc2ccccc2)c2ccccc12`, the Potency in assay [3] was 9.44 µM (active) and 25.8 µM (active); in [1] it was 10.6 µM (active) and 14.5 µM (active).
Take `O=C1OC(c2ccc(O)cc2)(c2ccc(O)cc2)c2ccccc21`: the Potency entry in assay [5] and in assay [7] was “inactive” in each case. Further, in assay [6], the outcome was “inactive”. Further, in [8], the Potency is 24.8 µM (active) and 27.8 µM (active).
Consider `CC(=O)OCC(=O)[C@@]12OC(C)(C)O[C@@H]1C[C@H]1[C@@H]3C[C@H](F)C4=CC(=O)C=C[C@]4(C)[C@@]3(F)[C@@H](O)C[C@@]12C`, for which the Potency entry in assay [3] is “inactive”. Further, the Potency in assay [1] was 0.9 nM (active) and inactive.
As for `C[C@@H]1C(=O)NC2=Nc3cccc(Cl)c3CN21`, the Potency result with Papain (Carica papaya) is “inactive”.
